Measured values as given in PubChem BioAssay (NCATS).
Results filed as inconclusive are left out. Active and inactive are the calls of the source. Calls come from the whole dose curve; as a rule, active = well fitted curve in the direction sought with a large enough effect; inconclusive = small, poorly fitted or top-dose-only effect, or another doubt; inactive = no such curve, though single readings can be large; an effect the other way counts as inactive or inconclusive.

How the values were obtained:
[1] = BET inhibitor-based combinations targeting novel dependencies in MECOM-rearranged (r) AML: SET-2 cell line (AID 2202231); settings: SET-2 AML cells viability, CellTiter-Glo luminescence, 48 h; viability: stronger effect = lower value, concentration not given here; note: nearly all actives have a fitted effect of over 35% in size;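 for viability: plate controls were DMSO treated cells for no effect and wells without cells for full effect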
Method in brief: (§1)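 Cells were plated at 500 per well and exposed to an 11-point dose series of each drug for 48 hr. Viability was measured by CellTiter-Glo luminescence, normalized to DMSO and empty-well controls, and summarized as AUC and per-cell-line Z-AUC.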

[2] = BET inhibitor-based combinations targeting novel dependencies in MECOM-rearranged (r) AML: OCI-AML3 cell line (AID 2202232); settings: Potency: OCI-AML3 viability; note: nearly all actives have a fitted effect of over 35% in size
Method in brief: as §1

[3] = BET inhibitor-based combinations targeting novel dependencies in MECOM-rearranged (r) AML: MV-4-11 cell line (AID 2202233); note: nearly all actives have a fitted effect of over 45% in size
Method in brief: (§2)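 Activity is given as area under the curve and as Z-AUC, mean-centred within each cell line. It comes from 11-point dose curves normalized to DMSO and empty wells. CellTiter-Glo luminescence was read after 48 hr drug exposure of 500 cells/well.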

[4] = BET inhibitor-based combinations targeting novel dependencies in MECOM-rearranged (r) AML: UCSD-AML1 cell line (AID 2202235); note: nearly all actives have a fitted effect of over 40% in size
Method in brief: as §2

[5] = BET inhibitor-based combinations targeting novel dependencies in MECOM-rearranged (r) AML: HNT-34 cell line (AID 2202234); note: nearly all actives have a fitted effect of over 35% in size
Method in brief: as §2

[6] = BET inhibitor-based combinations targeting novel dependencies in MECOM-rearranged (r) AML: AML-191 cell line (AID 2202236; note: nearly all actives have a fitted effect of over 35% in size)
Method in brief: as §1

[7] = BET inhibitor-based combinations targeting novel dependencies in MECOM-rearranged (r) AML: AML-194 cell line (AID 2202237; note: nearly all actives have a fitted effect of over 40% in size)
Method in brief: as §1
Potency is the fitted concentration of half-maximal effect.

NC(=O)c1ccc2nc(-c3ccc(C4(N)CCC4)cc3)c(-c3ccccc3)n2n1
inactive: viability [1] 98.4%
active: Potency [2] 13.2 µM | Potency [3] 4.17 µM | Potency [4] 3.72 µM

OC[C@H]1O[C@@H](S[C@@H]2O[C@H](CO)[C@H](O)[C@H](n3cc(-c4cccc(F)c4)nn3)[C@H]2O)[C@H](O)[C@@H](n2cc(-c3cccc(F)c3)nn2)[C@H]1O
inactive: viability [1] 115% | Potency [2] | Potency [3] | Potency [5] | Potency [6] | Potency [7]

CSc1ccc(C(=O)/C=C/c2cc(C)c(OC(C)(C)C(=O)O)c(C)c2)cc1
active: Potency [1] 34 µM | Potency [2] 30.3 µM | Potency [3] 6.05 µM
inactive: Potency [4]

C/C=C/C/C=C/CCC(=O)[C@H]1O[C@H]1C(N)=O
active: Potency [1] 20.9 µM | Potency [2] 11.8 µM | Potency [3] 20.9 µM | Potency [5] 14.8 µM | Potency [7] 26.3 µM

Cc1cnc(NC(=O)Nc2cc(Br)c(C)cc2OC[C@@H]2CNCCO2)cn1
active: Potency [1] 4.17 µM | Potency [2] 3.72 µM | Potency [3] 2.09 µM | Potency [5] 9.34 µM | Potency [6] 2.95 µM | Potency [7] 4.17 µM

COCCOC(=O)N1CCN(S(=O)(=O)c2cc(F)c(Oc3ccc(Cl)cc3)c(F)c2)C(C(=O)NO)C1 (stereo not given)
active: Potency [1] 10.5 µM | Potency [2] 14.8 µM | Potency [3] 16.6 µM | Potency [5] 5.9 µM | Potency [6] 8.33 µM | Potency [7] 8.33 µM

CN(Cc1cnc2nc(N)nc(N)c2n1)c1ccc(C(=O)N[C@@H](CCC(=O)O)C(=O)O)cc1
active: Potency [1] 0.0372 µM | Potency [2] 0.0468 µM | Potency [3] 0.105 µM | Potency [4] 0.332 µM
